The values below come from PubChem BioAssay (NCATS).

Results filed as inconclusive are left out. A number with no mark means an inactive call. Activity calls are given as the source filed them. The call rests on the fitted dose curve; in most records, active means well fitted cell-killing curve with a large enough effect; inconclusive means small, poorly fitted or top-dose-only effect, or effect the other way; inactive means no such curve, though single readings can be large or run the other way.
Potency means the concentration at half of the fitted maximal effect.

The nature of this assay: Quantitative High-Throughput drug screen in 47 multiple myeloma cell lines against the NCATS MIPE library collection: KMS12BM_JCRB cell viability assay (AID 1918971). Further: nearly all actives have a fitted effect of over 35% in size. As to conditions: KMS12BM myeloma viability, CellTiter-Glo ATP, 48 h; series mostly up to 45.8 µM; viability, % of DMSO: at the top concentration. The text has this: PI: Beverly A. Mock Ph.D.
Laboratory of Cancer Biology and Genetics,
Center for Cancer Research, National Cancer Institute,
National Institute of Health, Bethesda, Maryland
Drug resistance and disease progression are common in multiple myeloma (MM) patients, underscoring the need for new therapeutic combinations. […] We hypothesized that effective combinations would reduce MYC expression and enhance p16 activity. […] These preclinical data identify potentially useful drug combinations for evaluation in drug-resistant MM and reveal potential mechanisms of combined drug sensitivity.
Described herein is the primary MIPE qHTS used to cherrypick compounds. Validated compounds were then further tested for potential synergistic activiy.
[1] Peat TJ, Gaikwad SM, Dubois W, Gyabaah-Kessie N, Zhang S, Gorjifard S, Phyo Z, Andres M, Hughitt VK, Simpson RM, Miller MA, Girvin AT, Taylor A, Williams D, D'Antonio N, Zhang Y, Rajagopalan A, Flietner E, Wilson K, Zhang X, Shinn P, Klumpp-Thomas C, McKnight C, Itkin Z, Chen L, Kazandijian D, Zhang J, Michalowski AM, Simmons JK, Keats J, Thomas CJ, Mock BA. Drug combinations identified by high-throughput screening promote cell cycle transition and upregulate Smad pathways in myeloma. Cancer Lett. 2023 Aug 1;568:216284. doi: 10.1016/j.canlet.2023.216284. Epub 2023 Jun 24. PMID: 37356470; PMCID: PMC10408729.
SEQUENCE No. (e.g., 1, 2, 3, etc.); […] (e.g., Cells, Incubation, Reagent, etc.); VALUE and DESCRIPTION.
1; Cells; 5 uL; white, solid bottom 1536-well Greiner assay plate.
2; Compounds; 23 nL; Kalypsis pin tool (Wako USA) equipped with a 1536-well pin head to transfer to the assay plates.
3; Incubation; 48 hours; 37C incubation.
4; Reagent;5uL; CellTiter Glo (Promega).
5; Detector; 425V; Luminescence; Viewlux PerkinElmer.
NOTES (numbers refer to Sequence numbers above)
1. The cell-based screening methods employed in this study were like those previously published. Briefly, the corresponding myeloma cell lines were screened in 1,536-well plates with 500 cells, 5-uL per well for inhibition of cell viability (assessed by measuring ATP levels with CellTiterGlo).
2. NCATS MIPE 4.0 library of approved and investigational drugs were added using the Kalypsis pin tool. Wells treated with DMSO only for 100% viability and media only wells for 0% viability were used as controls.
3. The assay plates were covered and incubated for 48 hours in a 37C, 5% CO2 incubator with controlled humidity.
4. After 48 hours, CellTilter-GloTM luminescent substrate mix (Promega) reagent was added to the assay plate and plates we incubated for 5 min at room temperature.
5. Signal was measured as median relative luminescence units on a ViewLux (PerkinElmer) multiplate reader.
[1] Heske CM, Davis MI, Baumgart JT, Wilson K, Gormally MV, Chen L, Zhang X, Ceribelli M, Duveau DY, Guha R, Ferrer M, Arnaldez FI, Ji J, Tran HL, Zhang Y, Mendoza A, Helman LJ, Thomas CJ. Matrix Screen Identifies Synergistic Combination of PARP Inhibitors and Nicotinamide Phosphoribosyltransferase (NAMPT) Inhibitors in Ewing Sarcoma. Clin Cancer Res. 2017 Dec 1;23(23):7301-7311. doi: 10.1158/1078-0432.CCR-17-1121. Epub 2017 Sep 12. PMID: 28899971; PMCID: PMC6636827.
(Cellular ATP, detected with luciferase, serves as a proxy for viable cell number.)
For `O=C(O)C=Cc1ccc(Cn2ccnc2)cc1`, the “viability, % of DMSO” value was 129%.
On the same count and under the same terms, the value for `COC(=O)[C@H](CCCN=C(N)N)NS(=O)(=O)c1ccc(C)cc1` was 204%.
With `CS[C@H]1SC[C@@H]2C(=O)N(C)[C@H](C(C)C)C(=O)OC[C@H](NC(=O)c3cnc4ccccc4n3)C(=O)N[C@H](C)C(=O)N(C)[C@@H]1C(=O)N(C)[C@H](C(C)C)C(=O)OC[C@H](NC(=O)c1cnc3ccccc3n1)C(=O)N[C@H](C)C(=O)N2C`, the Potency was 3 nM (active).
On to `Nc1ccn(C2CO[C@H](CO)O2)c(=O)n1` (stereo not given in full), for which the Potency is 833 nM (active).
Consider `COc1cc([C@@H]2c3cc4c(cc3[C@@H](O[C@@H]3O[C@@H]5CO[C@@H](c6cccs6)O[C@@H]5[C@H](O)[C@@H]3O)[C@H]3COC(=O)[C@H]23)OCO4)cc(OC)c1O`, for which the Potency is 1320 nM (active).
For the compound `C=Cc1c(C)c2cc3nc(cc4[nH]c(cc5nc(cc1[nH]2)C(C)=C5CCC(=O)O)c(CCC(=O)OC)c4C)[C@@]1(C)C3=CC=C(C(=O)OC)[C@H]1C(=O)OC`, the Potency is 187 nM (active).
For `COc1cc(OC)c(C=CS(=O)(=O)Cc2ccc(OC)c(NCC(=O)O)c2)c(OC)c1`, the Potency is 418 nM (active).
In the case of `C=CC(=O)Nc1cc(NC(=O)c2ccc(C)c(NC(=O)c3ccno3)c2)cc(C(F)(F)F)c1`, the Potency was 23500 nM (active).
As for `O=C(C[C@@H]1CC=CCCC(=O)O[C@H](c2ccccc2)CNC1=O)NCc1ccc(Cl)cc1`, the “viability, % of DMSO” value is 177%.
Consider `COc1ccc(C[C@@H](C)[C@@H](C)Cc2ccc(OC)c(OC)c2)cc1OC`, for which the Potency was 662 nM (active).
Turning to `CON=C(C(=O)N[C@@H]1C(=O)N2C(C(=O)O)=C(Cn3ccc(=N)n3CCO)CS[C@H]12)c1csc(N)n1`, the “viability, % of DMSO” value is 108%.
For `O=C(Nc1cccc(Nc2ncc(Br)c(NCCc3cnc[nH]3)n2)c1)N1CCCC1`, the Potency is 18700 nM (active).
Consider `C#CCC(Cc1cnc2nc(N)nc(N)c2n1)c1ccc(C(=O)N[C@@H](CCC(=O)O)C(=O)O)cc1` (stereo not given in full), for which the “viability, % of DMSO” value is 104%.
For the compound `COc1ccc(S(=O)(=O)Nc2cc(-c3c(O)ccc4ccccc34)c(O)c3ccccc23)cc1`, the Potency was 26400 nM (active).
For `O=C(NC1CC1)c1cccc(-c2ccc3c(NC(=O)C4CC4)n[nH]c3c2)c1`, the Potency is 8330 nM (active).
For the compound `CCCCCCCCCCCCCCCC(=O)OC[C@@H](NC(=O)C(Cl)Cl)[C@H](O)c1ccc([N+](=O)[O-])cc1`, the “viability, % of DMSO” value is 132%.
As for `c1ccc2c(Oc3nc(Nc4ccc(N5CCOCC5)cc4)c4ncn(C5CCCCC5)c4n3)cccc2c1`, the Potency is 16600 nM (active).
The same measure, in the same setting: in the case of `C[C@H]1[C@@H](OC(=O)CCC(=O)O)O[C@@H]2O[C@@]3(C)CC[C@@H]4[C@H](C)CC[C@@H]1[C@@]24OO3` it was 5260 nM (active).
On to `CN(C)c1ccc(C(=O)NCCCCCCC(=O)NO)cc1`, for which the Potency was 235 nM (active).
On to `Cn1cc(C[C@@H](N)C(=O)O)c2ccccc21`, for which the Potency was 2290 nM (active).
For the compound `CC(C)NC[C@@H](C(=O)N1CCN(c2ncnc3c2[C@H](C)C[C@H]3O)CC1)c1ccc(Cl)cc1`, the Potency is 6620 nM (active).
Turning to `Nc1nc(=O)n([C@H]2CSC(CO)O2)cc1F` (stereo not given in full), the “viability, % of DMSO” value is 129%.
Still for that read-out and setting: in the case of `C[C@@H]1CC[C@@]2(OC1)OC1CC3C4CC=C5CC(O)CCC5(C)C4CCC3(C)C1[C@@H]2C` (stereo not given in full) it was 171%.
For the compound `CN1CCc2c(c3ccccc3n2Cc2ccc(C(=O)NO)cc2)C1`, the Potency was 16600 nM (active).
The same measure, in the same setting: the value for `CC(C)N1[N]C(=C2C=c3cc(O)ccc3=N2)c2c(N)ncnc21` was 166 nM (active); that for `N#CC(=C(N)Sc1ccc(N)cc1)c1ccccc1C(F)(F)F` was 7430 nM (active); that for `CC(C)C[C@H](NC(=O)CNC(=O)c1cc(Cl)ccc1Cl)B1OC(=O)CC(CC(=O)O)(C(=O)O)O1` (stereo not given in full) was 83.3 nM (active).
On the same count and under the same terms, in the case of `CCNC(=O)Nc1ccc(-c2nc3c(c(N4CCOC[C@H]4C)n2)CCN(C2COC2)C3)cc1` it was 1180 nM (active).
As to `CCc1nc(-c2cccc(C)c2)c(-c2ccnc(NC(=O)c3ccccc3)c2)s1`, the Potency was 23500 nM (active).
On the same count and under the same terms, the value for `C[N+](C)([O-])CCNc1ccc(NCC[N+](C)(C)[O-])c2c1C(=O)c1c(O)ccc(O)c1C2=O` was 18700 nM (active).
With `O=C1CSC(=O)N1C(CCc1ccncc1)COc1ccc(-c2cccc([N+](=O)[O-])c2)cc1` (stereo not given), the Potency was 7430 nM (active).
Consider `CN1CCCN(C(=O)c2cccc(-c3ccc(C=C4C(=O)Nc5ccc(Cl)cc54)o3)c2)CC1`, for which the Potency is 23500 nM (active).
Consider `C=CC(=O)Nc1cccc(Nc2nc(NC3CCC(N(C)C)CC3)nc3c2ncn3C(C)C)c1` (stereo not given), for which the Potency is 469 nM (active).
On the same count and under the same terms, the value for `CC(C=CC1=C(C)CCCC1(C)C)=CC=CC(C)=CC(=O)Nc1ccc(O)cc1` was 17100 nM (active); that for `C[C@H](NCc1ccc(OCc2cccc(F)c2)cc1)C(N)=O` was 8330 nM (active).
The same measure, in the same setting: the value for `CC[C@]12C=CCN3CC[C@@]4(c5cc([C@@]6(C(=O)OC)C[C@H]7C[C@@H](C(C)(F)F)CN(Cc8c6[nH]c6ccccc86)C7)c(OC)cc5N(C)[C@H]4[C@@](O)(C(=O)OC)[C@H]1OC(C)=O)[C@@H]32` was 7.4 nM (active); that for `COc1cc2c(cc1OC)[C@@H]1C(=O)c3ccc4c(c3O[C@@H]1CO2)C=CC(C)(C)O4` was 418 nM (active); that for `C=CC[C@@H]1C=C(C)C[C@H](C)C[C@H](OC)[C@H]2O[C@@](O)(C(=O)C(=O)N3CCCC[C@H]3C(=O)O[C@H](C(C)=C[C@@H]3CC[C@H](O)[C@H](OC)C3)[C@@H](C)[C@@H](O)CC1=O)[C@@H](C)C[C@@H]2OC` was 1480 nM (active).
The same measure, in the same setting: the value for `CC[C@@]1([C@@H]2O[C@@H]([C@H]3O[C@@](O)(CO)[C@H](C)C[C@H]3C)C[C@H]2C)CC[C@H]([C@]2(C)CC[C@]3(C[C@H](O)[C@@H](C)[C@@H]([C@@H](C)[C@@H](OC)[C@H](C)C(=O)O)O3)O2)O1` was 45.7 nM (active).
Consider `C[C@](Cc1c[nH]c2ccccc12)(NC(=O)OC1C2CC3CC(C2)CC1C3)C(=O)NC[C@H](NC(=O)CCC(=O)O)c1ccccc1` (stereo not given in full), for which the “viability, % of DMSO” value is 148%.
